# Test results: the supplement of paper PMC4206461
# A number with no mark means an inactive call.
# Tested on: Pseudomonas aeruginosa PA14 dppA1-A5 penta mutant + pBBR5.DppA1 (PA14_58350)
# Assay: respiration area under curve with compound as sole nitrogen source, 24 h (OmniLog AUC (arbitrary units)); higher = more respiration / better utilisation as nitrogen source, active = 2000 or more
# Description: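 Biolog Phenotype MicroArray plates PM6-PM8: each di/tripeptide is the sole nitrogen source. Tetrazolium reduction was read in the OmniLog for 24 h at 37°C and summarised as area under the respiration curve (arbitrary units). Values below 2000 count as no respiration. Strain is the SBP penta mutant complemented with DppA1 on a plasmid under its native promoter. Lys/His/Cys peptides are excluded.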
row,SMILES,respiration area under curve
1,CC(C)C[C@H](N)C(=O)N[C@H](CC(C)C)C(=O)O (plate: PM8),284
2,CC(C)[C@H](N)C(=O)N[C@@H](CCCN=C(N)N)C(=O)O (plate: PM7),12100 (active)
3,CC[C@H](C)[C@H](N)C(=O)N1CCC[C@H]1C(=O)O (plate: PM6),5060 (active)
4,N[C@@H](CC(=O)O)C(=O)N[C@@H](Cc1c[nH]c2ccccc12)C(=O)O (plate: PM6),1340
5,NCC(=O)N[C@@H](CC(N)=O)C(=O)O (plate: PM8),14300 (active)
6,C[C@@H](O)[C@H](N)C(=O)N1CCC[C@H]1C(=O)O (plate: PM7),10700 (active)
7,C[C@H](N)C(=O)N[C@@H](CCC(N)=O)C(=O)O (plate: PM8),10400 (active)
8,N[C@@H](Cc1c[nH]c2ccccc12)C(=O)N[C@@H](CO)C(=O)O (plate: PM7),2890 (active)
9,CSCCC(NC(=O)C(N)CC(C)C)C(=O)O (stereo not given) (plate: PM6),1220
10,CSCC[C@H](N)C(=O)N[C@@H](CCC(N)=O)C(=O)O (plate: PM7),8220 (active)
11,N[C@@H](Cc1c[nH]c2ccccc12)C(=O)N[C@@H](CC(=O)O)C(=O)O (plate: PM7),502
12,N[C@@H](Cc1ccccc1)C(=O)NCC(=O)NCC(=O)O (plate: PM8),7350 (active)
13,NC(N)=NCCC[C@H](N)C(=O)N[C@@H](Cc1c[nH]c2ccccc12)C(=O)O (plate: PM6),7290 (active)
14,N[C@@H](Cc1ccc(O)cc1)C(=O)N[C@@H](Cc1ccccc1)C(=O)O (plate: PM7),6470 (active)
15,CC(C)[C@H](N)C(=O)N[C@@H](CC(N)=O)C(=O)O (plate: PM7),10400 (active)
16,CSCC[C@H](N)C(=O)N[C@@H](CC(=O)O)C(=O)O (plate: PM7),4440 (active)
17,C[C@H](N)C(=O)N[C@@H](Cc1ccc(O)cc1)C(=O)O (plate: PM6),5920 (active)
18,C[C@H](N)C(=O)N[C@@H](C)C(=O)O (plate: PM6),7210 (active)
19,N[C@@H](Cc1c[nH]c2ccccc12)C(=O)N[C@@H](Cc1c[nH]c2ccccc12)C(=O)O (plate: PM7),477
20,NC(Cc1c[nH]c2ccccc12)C(=O)NC(Cc1ccccc1)C(=O)O (stereo not given) (plate: PM7),365

row,SMILES,respiration area under curve
1,CC(C)[C@H](NC(=O)[C@@H](N)CO)C(=O)O (plate: PM7),6730 (active)
2,N[C@@H](Cc1c[nH]c2ccccc12)C(=O)N[C@@H](CCC(=O)O)C(=O)O (plate: PM7),1070
3,N[C@@H](CO)C(=O)N[C@@H](CO)C(=O)O (plate: PM7),6490 (active)
4,NCC(=O)N[C@@H](Cc1ccccc1)C(=O)O (plate: PM6),2000 (active)
5,C[C@H](N)C(=O)N[C@@H](CCC(=O)O)C(=O)O (plate: PM6),6760 (active)
6,NC(=O)C[C@H](N)C(=O)N[C@@H](CCC(=O)O)C(=O)O (plate: PM6),4770 (active)
7,C[C@H](N)C(=O)N[C@H](C(=O)O)[C@@H](C)O (plate: PM6),4830 (active)
8,CC(C)C[C@H](NC(=O)[C@@H](N)CC(=O)O)C(=O)O (plate: PM6),984
9,N[C@@H](CCC(=O)O)C(=O)N[C@@H](CCC(=O)O)C(=O)O (plate: PM6),263
10,CC(C)C[C@H](NC(=O)[C@H](CC(C)C)NC(=O)[C@@H](N)CC(C)C)C(=O)O (plate: PM8),3090 (active)
11,C[C@H](NC(=O)CCN)C(=O)O (plate: PM8),4280 (active)
12,CSCC[C@H](N)C(=O)N[C@H](C(=O)O)C(C)C (plate: PM7),3360 (active)
13,CSCC[C@H](N)C(=O)N[C@@H](Cc1ccc(O)cc1)C(=O)O (plate: PM8),780
14,N[C@@H](Cc1ccc(O)cc1)C(=O)N[C@@H](CCC(=O)O)C(=O)O (plate: PM7),4690 (active)
15,CSCCC(N)C(=O)NC(CCCN=C(N)N)C(=O)O (stereo not given) (plate: PM7),13200 (active)
16,CC(C)C(N)C(=O)NC(CO)C(=O)O (stereo not given) (plate: PM8),6900 (active)
17,NC(CO)C(=O)NC(CCC(=O)O)C(=O)O (stereo not given) (plate: PM8),3950 (active)
18,C[C@@H](O)[C@H](N)C(=O)N[C@@H](CC(=O)O)C(=O)O (plate: PM8),3640 (active)
19,CC[C@H](C)[C@H](NC(=O)[C@@H](N)CCCN=C(N)N)C(=O)O (plate: PM6),8150 (active)
20,N[C@@H](Cc1ccccc1)C(=O)N[C@@H](CC(=O)O)C(=O)O (plate: PM8),2600 (active)
